The first assay relates to TEK.
As for `Cl.O=C(Nc1ccc(Oc2ccc3[nH]c(NC(=O)c4ccco4)nc3c2)cc1)Nc1cc(C(F)(F)F)ccc1F` [GW683134A], the Kinases covered entry is recorded as “TEK”.

As for `Nc1ncnc2occ(-c3ccc(NC(=O)Nc4cc(C(F)(F)F)ccc4F)cc3)c12` [GW770249X], the Kinases covered entry is “TEK”.

`COC(=O)Nc1nc2ccc(Oc3ccc(NC(=O)Nc4cc(C(F)(F)F)ccc4F)cc3)cc2s1.Cl` [GW693917A]: the Kinases covered result is “TEK”.

Consider `Cl.O=C(Nc1ccc(Oc2ccc3[nH]c(NC(=O)c4ccccc4)nc3c2)cc1)Nc1cc(C(F)(F)F)ccc1F` [GW709042A], for which the Kinases covered entry is “TEK”.

The next assay concerns TYK2.
On to `COc1ccc(-c2cc3c(N)ncnc3o2)cc1` [GW642138X], for which the Kinases covered result was “TYK2”.

Turning to `CN(C)C/C=C/C(=O)Nc1ccc(C(=O)Nc2cccc(Nc3ncc(Cl)c(-c4c[nH]c5ccccc45)n3)c2)cc1` [THZ1], the Kinases covered entry was “TYK2”.

Regarding `Nc1ncnc2[nH]c(-c3ccccc3)nc12` [AH5015], the Kinases covered entry is “TYK2”.

In the next assay the test system is YSK4.
As to `CCCc1cc(N2CCCN(C)CC2)nc2sc3c(N)ncnc3c12` [BI00604564], the Kinases covered result was “YSK4”.

As to `NC(=O)c1cccnc1COc1cc(-c2ccc(N3CCOCC3)nc2)cc2ncccc12` [BI01125081], the Kinases covered result was “YSK4”.

On to `Cc1cc(NC(=O)c2cccc(NC(=O)/C=C/CN(C)C)c2)ccc1Nc1nccc(-c2cccnc2)n1` [JNK-IN-7], for which the Kinases covered entry is “YSK4”.

`COc1cc2c(cc1OC)C(=C(Nc1ccccc1)c1cccc(CN)c1)C(=O)N2` [BIBF0846CL]: the Kinases covered entry is given as “YSK4”.

For `CC(C)N1CC(=O)N(C)c2cnc(Nc3cccc(S(=O)(=O)CCN4CCOCC4)c3)nc21` [BI00009348], the Kinases covered result was “YSK4”.

The values above are taken from PMC7826789 (International Journal of Molecular Sciences, 2021).
